The list is not random: actives were taken first. Their share in the collection is about 2.7%.
ALOX12 inh: blocks human arachidonate 12S-lipoxygenase | P18054 | purified 12hLO, xylenol orange hydroperoxide absorbance | Potency, µM (top dose mostly 108 µM), inactives show at the top dose activity change, negative = inhibition, hits mostly inhibitors | 580,000 compounds, 1.1% hits | AID 1671190; note: potency is the fitted concentration of half-maximal effect; % is set by controls: 0 for no effect and ±100 for the full control effect
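Purified human 12hLO (150 nM final) in 25 mM Hepes, 0.01% Triton X-100, pH 7.0 was preincubated 15 min at room temperature with compound. Then 40 uM arachidonic acid was added, 30 min. Hydroperoxide was read by Fe-XO absorbance ratio 573/405 nm.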
Nrf2 inh: inhibitors of Nrf2 signaling; Potency, µM (highest dose often 46 µM), for the others: at the top dose activity change, negative = inhibition, usual class: inhibitors; 360,000 compounds, 2.1% hits; A549 ARE-Fluc reporter, luciferase luminescence, 18-24 h; note: potency is the fitted concentration of half-maximal effect; % is set by controls: 0 for no effect and ±100 for the full control effect; nearly all actives have a fitted effect of over 60% in size
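In this cell-based qHTS, ARE-driven firefly luciferase in A549 cells reports Nrf2 activity; the luminescent signal after BugLite lysis is the measured value, with a prior CellTiter-Fluor read for cell health.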
Nrf2 activator: activates Nrf2 signaling; AREc32 ARE-luciferase reporter (MCF7-derived line), luminescence, 24 h; 410,000 compounds, 0.31% hits; AID 624171; Potency, µM (top dose mostly 46.1 µM), for the others: at the highest dose activation, hits mostly activators; note: potency is the fitted concentration of half-maximal effect; % of control where 0% means no effect; nearly all actives have a fitted effect of over 65% in size
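AREc32_Fluc, 1000 cells/well, OPTI-MEM + 5% FBS, o/n 37 deg C 5% CO2; 23 nL cpd by pin tool, 24 hr; Steady-Glo 30 min RT, luminescence.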
ERG Ets-DNA blk: inhibitors of human ERG Ets domain-DNA interaction; P11308; fluorescence polarization, His-ERG Ets domain / labelled DNA; Potency, µM (top dose mostly 76.9 µM), inactives show top-dose FP activity, negative = inhibition, actives largely listed as inhibitors; 370,000 compounds, 0.028% hits; active = well fitted inhibition curve with a large enough effect in the polarisation, with a control signal flat; inconclusive = small, poorly fitted or top-dose-only effect, or effect the other way, or a change in a side signal; inactive = no such curve, though single readings can be large or run the other way; the % refers to the polarisation;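 note: polarization taken with two DNA probes labelled with fluorescein and Texas red; potency is the fitted concentration of half-maximal effect; % of control where 0% means no effect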
Target sequence (P11308 whole entry, looked up, the tested form may be a part): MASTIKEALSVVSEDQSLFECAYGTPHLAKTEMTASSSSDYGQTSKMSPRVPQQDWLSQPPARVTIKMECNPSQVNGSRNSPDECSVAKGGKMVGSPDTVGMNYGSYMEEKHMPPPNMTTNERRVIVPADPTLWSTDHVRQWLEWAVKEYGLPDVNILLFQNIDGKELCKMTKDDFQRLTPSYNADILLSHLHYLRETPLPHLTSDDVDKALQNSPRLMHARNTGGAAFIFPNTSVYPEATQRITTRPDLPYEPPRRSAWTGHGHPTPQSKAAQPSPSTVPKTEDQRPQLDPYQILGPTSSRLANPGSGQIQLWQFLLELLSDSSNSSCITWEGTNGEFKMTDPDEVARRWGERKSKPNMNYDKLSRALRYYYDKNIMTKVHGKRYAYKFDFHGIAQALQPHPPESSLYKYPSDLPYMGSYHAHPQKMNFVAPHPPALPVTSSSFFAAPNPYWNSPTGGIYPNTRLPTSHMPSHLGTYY
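His-tagged ERG Ets domain (1 uM in the protein solution; 300mM KCl, 50mM Tris-HCl, 1mM EDTA, 1mM DTT, pH 7.5) received compound, then a probe mix of 5 nM fluorescein-DNA and 100nM Texas-615-DNA. Fluorescence polarization was read for both dyes.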
A549 tox: counter-screen for Nrf2 inhibitors: cytotoxicity in A549 cells; A549 ARE-Fluc cells, CellTiter-Fluor viability, 18-24 h; Potency, µM (series often up to 46 µM), without a hit: at the highest dose activity change, negative = cytotoxicity, actives largely listed as inhibitors; 390,000 compounds, 0.16% hits; AID 504648; note: potency is the fitted concentration of half-maximal effect; % is set by controls: 0 for no effect and ±100 for the full control effect
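A549 ARE_Fluc cells in 5% FBS OPTI-MEM were exposed to compounds in concentration-response for 18-24 h at 37 deg C. Viability was read by CellTiter-Fluor fluorescence (Ex 405/Em 525) after 30 min, before the luciferase read.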
LDHA block: LDHA (human) enzyme inhibition; P00338; purified LDHA, NADH/diaphorase-resazurin fluorescence; hits give low values; activity change, % (values are at about 110 or 230 µM); 480,000 compounds, 0.15% hits; AID 1347041; in the data active = activity change below about -30%; inconclusive = mostly about -25% to -30%;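 note: plate controls were DMSO wells for no effect and wells without enzyme for full effect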
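Remaining NADH was detected by diaphorase (0.133 mg/mL) converting 37 µM resazurin to fluorescent resorufin, read at 0 and 20 minutes. The preceding 5-minute room-temperature reaction used 2 nM LDHA, 0.2 mM sodium pyruvate and 0.06 mM NADH at pH 7.4.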
An asterisk follows results filed as active; i = inactive; ? = inconclusive; . = no result shown; ! = a repeat was not active; [ ] = dose if it differs, or a comment. Unless noted, calls come from the whole dose curve; as a rule, active = well fitted curve in the direction sought with a large enough effect; inconclusive = small, poorly fitted or top-dose-only effect, or another doubt; inactive = no such curve, though single readings can be large; an effect the other way counts as inactive or inconclusive.

SMILES	ALOX12 inh	Nrf2 inh	Nrf2 activator	ERG Ets-DNA blk	A549 tox	LDHA block
Cc1nc(C)c(-c2ccc(SCC(=O)Nc3cccc(F)c3)nn2)s1	-1.5%	14.6µM*	3.8%	-2.5%	?	-2.7
COc1ccc(Cl)cc1NC(=S)NCCSc1ccc(C)cc1	44.7µM*	4.7%	0.3%	-3.9%	7.2%	-6.2
CN(CC(=O)Nc1cccc(F)c1)C(=O)c1cccc(S(=O)(=O)N2CCN(Cc3ccccc3)CC2)c1	-4.9%	.	-0.8%	.	.	-1.5
Cc1ccc(CS(=O)(=O)c2cn(CC(=O)Nc3ccon3)c3ccccc23)cc1	-13.7%	1.9%	0.1%	22.3%	1.8%	-2.9
CCC(=O)C1=C(c2ccc(OC)c(OC)c2)N(C(=O)CC)n2c(CC)nnc2S1	-6.3%	23.1µM*	7.9%	3.7%	-7.6%	-2.1
O=c1oc2ccccc2cc1-c1nc2c(s1)CCc1ccccc1-2	?	?	3.98µM*	-0.3%	?	13.9
Nc1sc(-c2ccccc2)cc1C(=O)NCCc1ccc(Cl)cc1	39.8µM*	.	.	.	.	0.4
C[C@@H]1CN([C@H](C)CO)C(=O)CCCn2cc(nn2)CO[C@H]1CN(C)S(=O)(=O)c1ccc2c(c1)OCCCO2	0.0%	.	0.2%	.	.	-30.2*
Fc1ccc2[nH]c3c(N4CCN(c5ccccc5)CC4)ncnc3c2c1	-0.6%	13µM*	-1.5%	1.0%	?	-6.5
CN(CC(=O)Nc1c(Cl)cccc1Cl)C(=O)c1cccc(-n2cccc2)c1	-21.3%	-14.3%	-0.4%	-0.6%	-1.1%	-37.1*!
CCCS(=O)(=O)N1CCN(c2ccc(N3CCCCC3)nn2)CC1	?	.	.	.	.	3.1
CC(O)(c1ccc(F)c(F)c1)c1nc(/C=C/c2ccc(C(F)(F)F)cc2)cs1 (stereo not given)	35.5µM*	.	-2.4%	.	.	1.1
CC1=C(C(=O)Nc2ccccc2)C(c2ccc(Cl)cc2Cl)NC(=S)N1 (stereo not given)	-92.0%	.	.	.	.	-0.8
Cc1cccc(NC(=O)Nc2c[nH]c(=O)[nH]c2=O)c1	-2.6%	.	.	.	.	-5.5
O=C(CCCN1C(=O)/C(=C/c2ccccc2Cl)SC1=S)N1CCCC1	-18.7%	1.2%	?	10.1%	-5.6%	0.9
CCOC(=O)c1cccc(Nc2c3c(nc4ccccc24)CCC3)c1	-24.4%	20.6µM*	-1.8%	-2.8%	-16.4%	-4.3
Cc1noc(/C=C\c2ccc(S(=O)(=O)N3CCc4ccccc43)cc2)c1NC(=O)C1CC1	-15.1%	.	.	.	.	10.6
COCCOc1ccc(C(F)(F)F)cc1NC(=O)c1ccc(C)cc1	-0.4%	-1.1%	11.2µM*	0.1%	0.3%	-7.0
COc1ccc(CN(Cc2ccccc2)C(=O)c2ccccc2)cc1COc1ccc(NC(C)=O)cc1	.	23.1µM*	.	.	-18.1%	2.1
COc1ccc(-n2c(-c3ccco3)n[nH]c2=S)cc1	?	11.7%	-0.9%	-4.2%	.	-9.9
O=C(Nc1ccc(-c2cc(C(F)(F)F)nn2-c2ccccc2)cc1)c1cccc(F)c1	-10.5%	13µM*	-0.4%	1.3%	?	-1.8
Cc1ccc(/C=N/Nc2nc(Nc3ccccc3)nc(N3CCCCC3)n2)c(C)c1	-4.1%	.	.	.	.	-5.1
COc1ccc(-c2nc(S(=O)(=O)c3ccccc3)c(N3CCC(C)CC3)o2)cc1	-13.4%	0.7%	5.0%	7.0%	-4.0%	2.3
CCOC(=O)N1CCN(c2ncnc3c2[nH]c2ccc(OC)cc23)CC1	-23.0%	?	2.9%	-2.5%	-10.1%	-0.8
Cn1ncc(SCc2ccccc2)c(Cl)c1=O	?	?	?	-2.9%	-6.1%	-6.5

Screening results: PubChem, National Center for Advancing Translational Sciences (NCATS)
